MCF10A rerep: A quantitative high throughput screen for small molecules that induce DNA re-replication in MCF 10a normal breast cells; Potency, µM (titrated, usually from 46.1 µM), most hits filed as activators; MCF 10A DNA re-replication, Hoechst nuclear intensity, 48 h; AID 624296, 2012; 350,000 compounds, 2.9% hits; further: nearly all actives have a fitted effect of over 50% in size
PINK1 modulator: A Quantitative High throughput Screen to Identify Chemical Modulators of PINK1 Expression; Potency, µM (titrated, usually from 76.6 µM), usual class: activators; PINK1 immunofluorescence, high-content cytometry, 24 h; 410,000 compounds, 0.2% hits; AID 624263, 2012; active means well fitted activation curve with a large enough effect; inconclusive means small, poorly fitted or top-dose-only effect; cell line not stated here; further: nearly all actives have a fitted effect of over 65% in size
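PINK1 protein, normally rapidly degraded, was detected by immunofluorescence after 24 hour compound treatment of a stable cell line. Titration data (5 concentrations) came from laser-scanning cytometry, with CCCP-treated wells as controls.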
TSG101-PTAP inh: qHTS Assay for Iinhibitors of HIV-1 Budding by Blocking the Interaction of PTAP/TSG101. Fluorescence polarization, FITC-PTAP peptide / Tsg101 binding. AID 493005, 2010. 340,000 tested, under 10 active. Potency, µM (series often up to 115 µM), actives largely listed as inhibitors; active means well fitted inhibition curve with a large enough effect in the main read-out, with a control signal flat, not every such curve was filed as active; inconclusive means small, poorly fitted or top-dose-only effect, or effect the other way, or a change in a side signal; inactive means no such curve, though single readings can be large or run the other way
Target sequence (Q99816 whole entry, looked up): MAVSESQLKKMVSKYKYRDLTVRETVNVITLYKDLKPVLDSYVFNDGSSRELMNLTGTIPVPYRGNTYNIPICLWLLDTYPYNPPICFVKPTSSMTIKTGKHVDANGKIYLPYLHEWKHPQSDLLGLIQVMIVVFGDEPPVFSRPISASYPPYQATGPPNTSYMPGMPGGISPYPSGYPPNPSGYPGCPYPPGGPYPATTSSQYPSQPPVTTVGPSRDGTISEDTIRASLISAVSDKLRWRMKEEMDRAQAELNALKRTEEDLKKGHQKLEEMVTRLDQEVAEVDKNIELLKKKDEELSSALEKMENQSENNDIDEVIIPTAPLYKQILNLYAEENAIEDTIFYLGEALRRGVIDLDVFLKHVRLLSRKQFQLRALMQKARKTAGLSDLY
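Fluorescence anisotropy tracks displacement of a FITC-tagged PTAP peptide (50 nM) from the Tsg101 binding domain (10 uM), following a 20 min room-temperature incubation at pH 7.5.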
SW480 rerep: A quantitative high throughput screen for small molecules that induce DNA re-replication in SW480 colon adenocarcinoma cells; SW480 DNA re-replication, Hoechst DNA content imaging, 48 h; Potency, µM (top dose mostly 46.1 µM), hits mostly activators; 340,000 compounds, 1.8% hits; further: nearly all actives have a fitted effect of over 55% in size
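Treated cells incubate 48 hr (37 C, 5% CO2), are stained 40 min with Hoechst, and nuclear fluorescence is enumerated; a rise in nuclei with high DNA signal marks re-replication.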
KB-V1 cytotox: qHTS assay for MDR1-selective chemotherapeutics: Primary screen using the drug-selected MDR subline cells KB-V1. 400,000 compounds, 3.4% hits. Potency, µM (titrated, usually from 46.1 µM), actives largely listed as cytotoxic. KB-V1 MDR cells viability, CellTiter-Glo, 72 h. AID 1347076, 2019; further: nearly all actives have a fitted effect of over 60% in size
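Readout: CellTiter-Glo luminescence, 10 min after addition. Cells: KB-V1 MDR subline, 72 h at 37 degrees C with compound. Analysis: corrected, normalized data fitted to concentration-effect curves.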
KB-3-1 cytotox: qHTS assay for MDR1-selective chemotherapeutics: Primary screen using the parental adenocarcinoma cell KB-3-1 | 400,000 compounds, 1.4% hits | Potency, µM (highest dose often 46.1 µM), actives largely listed as cytotoxic | KB-3-1 viability, CellTiter-Glo ATP luminescence, 72 h; further: nearly all actives have a fitted effect of over 60% in size
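Multi-concentration cytotoxicity screen in KB-3-1 cells grown in DMEM lacking phenol red with 10% FBS. After 72 h at 37 °C with compound, ATP-dependent luminescence was recorded.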
Of the large screens only hits and unclear results are named; the others gave an inactive call; ! = not confirmed by another sample. Rows were chosen to be rich in hits. Some 6.8% of all compounds tested hit in one or more screens of this group. Unless noted, the call rests on the fitted dose curve; in most records, active means well fitted curve in the direction sought with a large enough effect; inconclusive means small, poorly fitted or top-dose-only effect, or another doubt; inactive means no such curve, though single readings can be large; an effect the other way counts as inactive or inconclusive.

CCC1CCCCN1CCCNS(=O)(=O)c1ccc2c(c1)oc(=O)n2C (stereo not drawn)	MCF10A rerep inconclusive
c1ccc(C2(c3ccccc3)CC2C2=NCCN2)cc1 (stereo not drawn)	none (no result: PINK1 modulator, TSG101-PTAP inh, KB-V1 cytotox, KB-3-1 cytotox)
CC(C)(N)Cc1ccc(Cl)cc1	none (no result: PINK1 modulator, TSG101-PTAP inh, KB-V1 cytotox, KB-3-1 cytotox)
Nc1c(C(=O)NCc2ccco2)c2nc3ccccc3nc2n1Cc1ccc(F)cc1	MCF10A rerep 3.7µM, SW480 rerep inconclusive
S=C(S)N1CCCC1	MCF10A rerep inconclusive
CC(=O)Oc1ccc2c3c1OC1[C@@H](OC(C)=O)C=C[C@H]4[C@H](C2)N(C)CC[C@]314 (stereo partly drawn)	none (no result: PINK1 modulator, TSG101-PTAP inh, KB-V1 cytotox, KB-3-1 cytotox)
Cc1nc2nc(SCC(=O)N3CCC4(CC3)OCCO4)nn2c(C)c1Cc1ccccc1	KB-V1 cytotox 26µM, KB-3-1 cytotox inconclusive
C[C@]12CC[C@H](O)CC1=CCC1C2CC[C@@]2(C)C1C[C@@H](O)[C@@H]2O (stereo partly drawn)	none
CC(=O)NCC(N)C(=O)c1ccc(C)cc1 (stereo not drawn)	none (no result: MCF10A rerep, TSG101-PTAP inh, SW480 rerep, KB-V1 cytotox, KB-3-1 cytotox)
CCOc1ccccc1-n1c(O)c(C=Nc2ccc(N(CC)CC)cc2)c(=O)[nH]c1=O	MCF10A rerep inconclusive, SW480 rerep inconclusive, KB-V1 cytotox inconclusive, KB-3-1 cytotox 16µM
CN(C)c1ccc(/C=C2\C(=O)NC(=O)N(CCc3ccc(F)cc3)C2=O)cc1	MCF10A rerep inconclusive
C=CCn1c(O)c(C(CC)=Nc2ccc(NC(C)=O)cc2)c(=O)[nH]c1=O	none
O=C(CC1CCCCC1)c1c(O)c2ccccc2oc1=O	MCF10A rerep inconclusive, KB-3-1 cytotox 5.8µM
COc1ccc2c(c1)C(c1ccc(N(CCCl)CCCl)cc1)=NCC2	MCF10A rerep 13µM, PINK1 modulator inconclusive, SW480 rerep inconclusive
CCCCCn1c(N)c(C(=O)NCCN2CCOCC2)c2nc3ccccc3nc21	MCF10A rerep inconclusive, SW480 rerep 2.9µM, KB-V1 cytotox inconclusive, KB-3-1 cytotox inconclusive
CCCCn1c(=O)c(C(=O)NCc2ccccc2OC)c(O)c2ccccc21	KB-V1 cytotox inconclusive, KB-3-1 cytotox 23µM
Cc1cc(C(=O)Nc2ccc3c(c2)OCCO3)nn1C(C)(C)C	none
CCC1(C2=NCCN2)Cc2ccccc2O1 (stereo not drawn)	MCF10A rerep inconclusive, SW480 rerep 12µM!
C[C@H]1CC[C@@H]2[C@@H](C)[C@H]3[C@H](C[C@H]4[C@@H]5CC=C6CC(O[C@@H]7O[C@H](CO)[C@H](O)[C@H](O[C@@H]8O[C@H](CO)[C@@H](O)[C@H](O)[C@H]8O)[C@H]7O[C@H]7O[C@@H](C)[C@H](O)[C@@H](O)[C@H]7O)CC[C@]6(C)[C@H]5CC[C@]34C)N2C1 (stereo partly drawn)	SW480 rerep inconclusive (no result: PINK1 modulator, TSG101-PTAP inh, KB-V1 cytotox, KB-3-1 cytotox)
Cc1nc2cc(F)ccc2n1C1CCN(Cc2nnnn2CCc2ccccc2)CC1	KB-V1 cytotox 12µM
CCOC(=O)[C@]12Cc3cc(C)ccc3[C@H]1N(Cc1ccccc1)C(=O)c1ccccc12	MCF10A rerep inconclusive, KB-V1 cytotox inconclusive, KB-3-1 cytotox inconclusive
COCCN1C(=O)NC(=O)/C(=C\c2ccc(F)cc2)C1=O	MCF10A rerep 5.2µM
CCCCn1c(O)c(/C=C2\C=Nc3ccccc32)c(=O)[nH]c1=O	TSG101-PTAP inh inconclusive
CCOC(=O)[C@]12Cc3ccccc3[C@H]1N(Cc1ccccc1)C(=O)c1ccccc12	KB-V1 cytotox inconclusive
Cc1ccccc1NC(=NCCCN1CC1)Nc1ccccc1C	MCF10A rerep 21µM, SW480 rerep inconclusive, KB-3-1 cytotox inconclusive
CC(C)c1ccc(N2C(=O)NC(=O)/C(=C\C=C\c3ccco3)C2=O)cc1	MCF10A rerep 3.7µM, SW480 rerep 21µM, KB-V1 cytotox inconclusive, KB-3-1 cytotox inconclusive
C=CCn1c(O)c(C(CC)=Nc2ccc(N(CC)CC)cc2)c(=O)[nH]c1=O	KB-V1 cytotox 15µM, KB-3-1 cytotox 23µM
CC(C)c1ccc(N2C(=O)NC(=O)/C(=C\c3cnc(-c4ccccc4)nc3)C2=O)cc1	KB-V1 cytotox inconclusive
CCOc1ccc(N(CC)S(=O)(=O)c2ccc3c(c2)oc(=O)n3C)cc1	MCF10A rerep inconclusive, KB-V1 cytotox inconclusive, KB-3-1 cytotox inconclusive
CC(=O)c1cn(Cc2ccccc2C#N)c2ccccc12	MCF10A rerep inconclusive, SW480 rerep inconclusive, KB-V1 cytotox 1.8µM, KB-3-1 cytotox inconclusive
O=c1[nH]c(=O)n(-c2ccccc2)c(O)c1/C=C1/C(c2ccccc2)=Nc2ccccc21	MCF10A rerep 2.1µM, SW480 rerep inconclusive, KB-V1 cytotox 2.9µM, KB-3-1 cytotox 3.3µM
O=C(Oc1ccccc1)N1CCC[C@@]2(CCN(Cc3cc(C(F)(F)F)cc(C(F)(F)F)c3)C2)C1	none (no result: MCF10A rerep, TSG101-PTAP inh, SW480 rerep, KB-V1 cytotox, KB-3-1 cytotox)
O=C(O)CCCCC1SCC2NC(=O)NC21 (stereo not drawn)	none
CCN[C@]1(c2cccs2)CCCCC1=O	none (no result: PINK1 modulator, TSG101-PTAP inh, KB-V1 cytotox, KB-3-1 cytotox)
CN1CCCC2(CCN(C(=O)c3csnn3)CC2)C1	none (no result: MCF10A rerep, TSG101-PTAP inh, SW480 rerep, KB-V1 cytotox, KB-3-1 cytotox)
Cc1nc2c(-c3ccccc3)c(C)nn2c(C)c1CCC(=O)N1CCC2(CC1)OCCO2	PINK1 modulator inconclusive, KB-V1 cytotox 13µM
CCC1(O)CCC2C3CCC4=CC(=O)CCC4C3CCC21CC (stereo not drawn)	KB-V1 cytotox inconclusive
C=C[C@@H]1CN2CC[C@H]1C[C@H]2[C@H](O)c1ccnc2ccccc12	none (no result: PINK1 modulator, TSG101-PTAP inh, KB-V1 cytotox, KB-3-1 cytotox)
N#CC1=C(N)Oc2c(c(=O)sc3ccccc23)C1c1cccnc1 (stereo not drawn)	MCF10A rerep 8.2µM, SW480 rerep 15µM, KB-3-1 cytotox inconclusive
CN1CC=C(c2c[nH]c3ccccc23)CC1	none
COCCCNC(=O)c1c(NC(=O)c2ccccc2)n(Cc2ccccc2)c2nc3ccccc3nc12	MCF10A rerep inconclusive, SW480 rerep 1.3µM
CCCC(C)(COC(N)=O)COC(=O)NC1CC1 (stereo not drawn)	none (no result: PINK1 modulator, TSG101-PTAP inh, KB-V1 cytotox, KB-3-1 cytotox)
COc1ccc(C2SCC(=O)Nc3c2c(C)nn3-c2ccccc2)cc1 (stereo not drawn)	none
CCCCCCC(=O)c1c(O)n(-c2ccccc2OC)c(=O)[nH]c1=O (tested in a mixture with another compound)	KB-V1 cytotox inconclusive
C=CCn1c(O)c(C(C)=Nc2ccc(N(CC)CC)cc2)c(=O)[nH]c1=O	MCF10A rerep inconclusive, SW480 rerep 15µM, KB-V1 cytotox 12µM, KB-3-1 cytotox 5.8µM
